Screens as filed in PubChem BioAssay.
This is one part of a sample in which hits are shown more often than they occur.
Dicer processing – human Dicer pre-microRNA cleavage inhibition | Q9UPY3 | AID 1347074 | actives 6% (n = 47,000) | cat-ELCCA pre-miR-21 Dicer processing, chemiluminescence; hits give high values | z-score at 25 µM; in the data active means z-score above about 3, passing the limit was not always enough;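 further: plate controls were vehicle for no effect and no enzyme for full effect; higher signal means more uncleaved substrate so more Dicer inhibition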
Starred values were filed as active, the others as inactive.

SMILES	Dicer processing
COc1cc([N+](=O)[O-])c(C)cc1Sc1ccc(C)cc1	-0.13
Cc1ccccc1C1Nc2ccccc2NC2=C1C(=O)CC(c1ccccc1)C2 (stereo unspecified)	0.97
CCOc1ccc(C2c3c(oc4ccccc4c3=O)C(=O)N2c2ccc(C)cn2)cc1 (stereo unspecified)	3.6*
C=CCc1c(CCC)nc(SC)[nH]c1=O	-0.56
Cn1c(=O)c2c(ncn2CC(=O)Nc2nc3ccccc3s2)n(C)c1=O	0.96
O=C1C2=C(c3ccccc3)c3cc(Cl)ccc3C2Sc2ccccc21 (stereo unspecified)	-0.03
c1cc2c(cc1-c1nc3sc(-c4ccc5c(c4)OCO5)nc3s1)OCO2	0.77
CCCCOc1ccc2c(=O)c(Oc3ccc(OC)cc3)coc2c1	-0.42
C=CCN1C(=O)C(O)(CC(=O)c2ccccc2)c2ccccc21 (stereo unspecified)	-0.1
Cc1cc(C)n(Cc2ccc(Cl)cc2)c(=O)c1C#N	-0.9
CCOC(=O)CSc1nc(N2CCOCC2)c2c(c1C#N)CC(C)(C)OC2	-1.3
CC1=C(C(=O)OCCOC(C)C)C(c2ccc3c(c2)OCO3)C2=C(CC(c3cccs3)CC2=O)N1 (stereo unspecified)	-0.49
OC(c1ccccc1)C(CN1CCCCC1)CN1CCCCC1 (stereo unspecified)	-0.53
c1ccc(C2=Nc3ccccc3SC(c3ccc4c(c3)OCO4)C2)cc1 (stereo unspecified)	0.51
CCOC(=O)Nc1cc(Cl)cc(Cl)c1	0.19
CC(C)(C)C(=O)/C(C#N)=C/Nc1ccc(Cl)cn1	-1.2
CC1CC(=O)Nc2ccccc2N1C(=O)c1sc2ccccc2c1Cl (stereo unspecified)	-1.4
CN1CCN(C(c2cccs2)N2CCN(C)CC2)CC1	4.6*
O=C(O)/C(=N\NC(=O)c1ccccc1)c1ccccc1	0.26
NC(=O)C1CCN(C(=O)C2CC(c3cccc(Br)c3)=NO2)CC1 (stereo unspecified)	8.5
CCOC(=O)c1c(C)n(-c2ccc(Br)cc2)c2ccc(O)cc12	-0.48
Nc1nc(Nc2cccc(F)c2)sc1C(=O)c1ccc(F)cc1	3.2
Nc1ccccc1Sc1ccc(-c2cnc3ccccc3n2)cc1[N+](=O)[O-]	-0.54
CCCc1cc(=O)oc2cc(OCC(=O)NNC(=S)NC(=O)c3ccc(Cl)cc3)ccc12	1.7
COc1ccc(OC)c(C2C3=C(CC(C)(C)CC3=O)Nc3ccc4ccccc4c32)c1 (stereo unspecified)	-0.24
SMILES	Dicer processing
COc1ccccc1C1C(C#N)=C(C)NC2=C1C(=O)CC(c1ccccc1)C2 (stereo unspecified)	0.45
c1ccc(OCc2nc3ccccc3n2Cc2ccccn2)cc1	0.35
COc1ccc(-c2csc(Nc3ncccn3)n2)cc1OC	0.07
O=C(NCC1CC1)c1ccccc1NS(=O)(=O)c1cc(Cl)c(Oc2ccc([N+](=O)[O-])cc2Cl)c(Cl)c1	3.3*
N#Cc1cnn(C(=O)c2cnn(-c3ccc([N+](=O)[O-])cc3)c2C(F)(F)F)c1N	-0.59
O=c1[nH]c(-c2ccccc2)nnc1/C=C/c1ccccc1	-0.05
COc1ccc(C2C(C(=O)OC3CCCCC3)=C(C)NC3=C2C(=O)CC(C)(C)C3)cc1O (stereo unspecified)	0.85
C=C1c2cc(C)c(C)cc2NC(=O)N1c1ccccc1	2.9
CS(=O)(=NS(=O)(=O)c1cc(Cl)sc1Cl)c1ccc(OC(=O)c2ccc(Cl)cc2)cc1 (stereo unspecified)	0.85
COC(=O)c1sc(-c2ccc(Cl)cc2)cc1NC(=O)c1cc(C)nn1C	-0.98
Cn1c(-c2ccccc2)cnc1NCc1ccc(Br)cc1	1.1
O=C1CC(N2CCN(c3ccccc3)CC2)C=C1Nc1ccccc1 (stereo unspecified)	4*
Cc1cccc(Nc2n[nH]c(=S)s2)c1	1.2
Cn1c(SCC(=O)c2c[nH]c3ccccc23)nnc1-c1cccs1	2.6
CC1(C)CC(=O)C2=C(C1)Nc1ncnn1C2c1ccccc1 (stereo unspecified)	1.9
COc1ccc(-c2cnc(NCc3cc(Cl)ccc3O)n2C)cc1	1.3
CCCc1cc(=O)[nH]c(SCc2ccc(Cl)cc2)n1	-3.5
O=C(OCCN(C1=NS(=O)(=O)c2ccccc21)c1ccc(Cl)cc1)c1cccs1	1.8
COc1ccc(-c2csc(Nc3ccc(C)cn3)n2)cc1OC	1.1
CCOC(=O)NC(=S)c1ccc(OC)cc1	0.26
CC(=O)/C(=C\Nc1ccc(O)cc1)c1nnnn1-c1ccccc1	2.8
CC(O)[C@H](NC(=O)OC(C)(C)C)C(=O)O (stereo partly specified)	-0.68
N#Cc1c(NC(=O)CSc2nnnn2-c2ccccc2)sc2c1CCCC2	-1.4
CC1=C(C#N)C(c2ccc(F)cc2)C2=C(CC(c3ccccc3)CC2=O)N1 (stereo unspecified)	1.1
COc1ccc(S(=O)(=O)NC2CCSC2=O)cc1 (stereo unspecified)	3.7*
SMILES	Dicer processing
Cc1cc(Cl)cc2c1C(=O)/C(=C\c1cccnc1)S2	-0.04
CC(C)c1ccc(NCN2C(=O)CCC2=O)cc1	3.7*
CNC(=S)N/N=C/c1ccccc1Cl	-0.61
Oc1ccc2ncccc2c1C(Nc1ccccn1)c1ccc(Br)cc1 (stereo unspecified)	1.4
CCOc1ccc(N2C(=O)C3ON(c4ccccc4)C(c4ccco4)C3C2=O)cc1 (stereo unspecified)	-1.3
Cc1csc(NS(=O)(=O)c2ccccc2)n1	-0.02
COc1ccc(C2(C)SCc3cc(C)c(C)cc3CS2)cc1	-1.9
O=c1nc(-c2ccccc2)c2ccccc2[nH]1	6.6
COc1ccc(-c2nnc(SCc3ccc(Cl)cc3)o2)cc1	0.75
CCc1ccc(CC)c(S(=O)(=O)Nc2ccc3oc(=O)sc3c2)c1	7.8*
Cc1ccc(-c2nc3cc(NCc4ccc5c(c4)OCO5)ccc3o2)cc1	8*
O=c1oc2ccccc2n1Cc1ccc(Cl)cc1	-0.45
COc1ccccc1C1N=C(N)Nc2nc3ccccc3n21 (stereo unspecified)	34*
O=C(O)CNS(=O)(=O)c1ccc2[nH]c(=O)[nH]c2c1	0.48
O=C(NCc1ccco1)c1cnn2c1NC(c1ccc(Br)cc1)CC2C(F)(F)F (stereo unspecified)	5*
Cc1cccc(-n2ncc3c2ncn2c(COc4c(C)cccc4C)nnc32)c1	-0.17
CCOc1ccccc1N1CCN(S(=O)(=O)c2ccc(Br)cc2)CC1	1.2
Cc1nn(-c2ccc(N3CCNCC3)nn2)c(=O)c2ccccc12	-1.1
Cc1ccc(N2C(=O)c3ccccc3C2C(=O)c2cc(C)ccc2O)cc1 (stereo unspecified)	11*
Cc1ccc(S(=O)(=O)CCSC2=CC(=O)CC(C)(C)S2)cc1	-3.2
CCOC(=O)N1CCN(S(C)(=O)=O)CC1	3.5*
Cc1cc(C)c2c(=O)[nH]c(SCC(=O)N3CCCCC3)nc2n1	5.8*
Cc1ccc(C(=O)/C=C/S/C=C/C(=O)c2ccc(C)cc2C)c(C)c1	-2.1
Cn1c(=O)n(CC(=O)O)c(=O)c2c1nc1n2CCCN1c1cccc(Cl)c1	1.5
CSc1ccc([N+](=O)[O-])cc1C(C)=O	-0.35
SMILES	Dicer processing
CCCCc1cc(C)c2[nH]cc(C(=O)O)c(=O)c2c1	-0.86
CC(C)c1ccc(NNC(=O)CCc2ccccc2)cc1	-2
CSc1ccc(CN2CCN(S(C)(=O)=O)CC2)cc1	3.1*
COc1ccc(C(CC(=O)c2cccs2)SCCO)cc1OC (stereo unspecified)	-1.2
COC(=O)c1cn(C(=O)c2cccs2)c2ccccc12	3*
CCCOC(=O)C1=C(C)NC2=C(C(=O)CC(c3cccs3)C2)C1c1ccc(F)cc1 (stereo unspecified)	2.8
